Laboratory results published in PubChem BioAssay (EPA / NIEHS).
Values joined by “and” are separate entries in the source; they are usually repeats but may differ in a detail not shown here. Equal values may be shown once. More than one record can exist for a structure, and the calls need not agree. Active and inactive are the calls of the source. The calls were made as follows: active = hit-call score of the fitted dose curve at least 0.9, where 1 is the maximum; inactive = score below 0.9.

read-out: Matrix Metallopeptidase 9 (MMP9), MMP9 (gene 4318); assay: BSK_KF3CT_MMP9: BioMAP Diversity Plus: KF3CT Assay for Matrix Metallopeptidase 9 (MMP9) Biomarker Activity (AID 2283074); settings: primary human keratinocytes with fibroblasts; actives raise or lower the signal;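 as to AC50: MMP9 protein level quantified by ELISA in the co-culture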
How it was run: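 Human keratinocyte/foreskin fibroblast co-culture; compound added; 24 h; MMP-9 by ELISA; bidirectional fit vs DMSO baseline.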

Chain of E-selectin (Homo sapiens) (P16581 whole entry, looked up): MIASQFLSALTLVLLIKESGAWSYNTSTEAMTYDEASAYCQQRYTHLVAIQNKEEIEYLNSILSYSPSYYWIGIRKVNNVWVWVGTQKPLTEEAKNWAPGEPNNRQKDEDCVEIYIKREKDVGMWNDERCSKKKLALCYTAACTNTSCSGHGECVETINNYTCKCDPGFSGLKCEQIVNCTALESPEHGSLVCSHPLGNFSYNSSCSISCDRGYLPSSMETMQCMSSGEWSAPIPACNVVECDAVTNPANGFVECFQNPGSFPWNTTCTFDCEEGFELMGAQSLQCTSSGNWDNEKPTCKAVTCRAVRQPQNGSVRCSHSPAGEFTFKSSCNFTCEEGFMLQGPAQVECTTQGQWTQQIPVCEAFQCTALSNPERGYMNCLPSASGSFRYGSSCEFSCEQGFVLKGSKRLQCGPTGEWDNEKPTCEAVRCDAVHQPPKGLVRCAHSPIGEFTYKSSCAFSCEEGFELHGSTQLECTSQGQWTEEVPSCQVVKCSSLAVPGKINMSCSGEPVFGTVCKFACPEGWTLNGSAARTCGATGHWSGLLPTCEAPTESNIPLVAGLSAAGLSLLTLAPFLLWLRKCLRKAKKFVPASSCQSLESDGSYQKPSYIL
Chain of Tumor necrosis factor (Homo sapiens) (P01375 whole entry, looked up): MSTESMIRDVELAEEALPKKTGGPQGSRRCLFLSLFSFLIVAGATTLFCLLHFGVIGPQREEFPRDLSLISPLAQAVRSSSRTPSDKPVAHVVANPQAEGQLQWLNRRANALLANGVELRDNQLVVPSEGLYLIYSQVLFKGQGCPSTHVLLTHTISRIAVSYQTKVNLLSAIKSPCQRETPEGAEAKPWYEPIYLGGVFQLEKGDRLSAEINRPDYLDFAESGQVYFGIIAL

| Structure (SMILES) | AC50 | outcome |
| --- | --- | --- |
| Nc1ccc(-c2ccc(N)c(N)c2)cc1N | 16.1 µM (active) | – |
| O=c1[nH]c(Cl)c(Cl)cc1Cl | – | inactive |
| O=C(O)CCCc1ccc(N(CCCl)CCCl)cc1 | 20 µM (active) | inactive |
| COC(C)(C)CCC[C@H](C)C/C=C/C(C)=C/C(=O)OC(C)C | 29 µM (active) | – |
| O=P1(NCCCl)OCCCN1CCCl (centres undefined) | – | inactive |
| O=S(=O)(c1ccccc1)c1ccccc1 | – | inactive |
| Clc1ccc(-c2ccccc2)cc1 | – | inactive |
| Oc1cc(Cl)ccc1Cl | – | inactive |

read-out: CD40, CD40 (gene 958); assay: BSK_LPS_CD40: BioMAP Diversity Plus: LPS Assay for CD40 Biomarker Activity (AID 2283076); settings: primary human HUVEC with PBMC; actives raise or lower the signal
How it was run: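 Using a multiplexed primary human co-culture (umbilical vein endothelium plus PBMC), CD40 was read by ELISA 24 h after dosing, with cytotoxicity tracked by sulforhodamine B staining of parallel cultures and activity fitted bidirectionally versus DMSO.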

| Structure (SMILES) | outcome | AC50 |
| --- | --- | --- |
| Nc1ccc(-c2ccc(N)c(N)c2)cc1N | inactive | – |
| O=c1[nH]c(Cl)c(Cl)cc1Cl | inactive | – |
| O=C(O)CCCc1ccc(N(CCCl)CCCl)cc1 | – | 20 µM (active) |
| COC(C)(C)CCC[C@H](C)C/C=C/C(C)=C/C(=O)OC(C)C | – | 20 µM (active) |
| O=P1(NCCCl)OCCCN1CCCl (centres undefined) | inactive | – |
| O=S(=O)(c1ccccc1)c1ccccc1 | inactive | – |
| Clc1ccc(-c2ccccc2)cc1 | inactive | – |
| Oc1cc(Cl)ccc1Cl | inactive | – |

read-out: E-selectin (Homo sapiens) (UniProt P16581); assay: BSK_LPS_Eselectin: BioMAP Diversity Plus: LPS Assay for Eselectin Biomarker Activity (AID 2283077); settings: primary human HUVEC with PBMC; actives raise or lower the signal
How it was run: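 Dose chemical onto LPS-driven HUVEC/PBMC co-culture; after 24 h, run ELISA for E-selectin; fit up- and down-going responses relative to DMSO control.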

| Structure (SMILES) | outcome | AC50 |
| --- | --- | --- |
| Nc1ccc(-c2ccc(N)c(N)c2)cc1N | inactive | – |
| O=c1[nH]c(Cl)c(Cl)cc1Cl | inactive | – |
| O=C(O)CCCc1ccc(N(CCCl)CCCl)cc1 | inactive | 20 µM (active) |
| COC(C)(C)CCC[C@H](C)C/C=C/C(C)=C/C(=O)OC(C)C | – | 35.3 µM (active) |
| O=P1(NCCCl)OCCCN1CCCl (centres undefined) | inactive | – |
| O=S(=O)(c1ccccc1)c1ccccc1 | inactive | – |
| Clc1ccc(-c2ccccc2)cc1 | inactive | – |
| Oc1cc(Cl)ccc1Cl | inactive | – |

read-out: Interleukin-8 (IL8), CXCL8 (gene 3576); assay: BSK_LPS_IL8: BioMAP Diversity Plus: LPS Assay for Interleukin-8 (IL8) Biomarker Activity (AID 2283078); settings: primary human HUVEC with PBMC; actives raise or lower the signal
How it was run: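 In this LPS system, chemical-treated human umbilical vein endothelium/PBMC co-cultures were harvested at 24 h for IL-8 ELISA.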

| Structure (SMILES) | outcome | AC50 |
| --- | --- | --- |
| Nc1ccc(-c2ccc(N)c(N)c2)cc1N | inactive | – |
| O=c1[nH]c(Cl)c(Cl)cc1Cl | inactive | – |
| O=C(O)CCCc1ccc(N(CCCl)CCCl)cc1 | inactive | 25.4 µM (active) |
| COC(C)(C)CCC[C@H](C)C/C=C/C(C)=C/C(=O)OC(C)C | – | 33.5 µM (active) |
| O=P1(NCCCl)OCCCN1CCCl (centres undefined) | inactive | – |
| O=S(=O)(c1ccccc1)c1ccccc1 | inactive | – |
| Clc1ccc(-c2ccccc2)cc1 | inactive | – |
| Oc1cc(Cl)ccc1Cl | inactive | – |

read-out: not listed separately; assay: BSK_LPS_SRB: Viability Assessment in the BioMAP Diversity Plus: LPS Assay (AID 2283079); settings: primary human HUVEC with PBMC;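 also: total protein by sulforhodamine B absorbance as a cytotoxicity measure; measured one day after compound addition; fitted in both directions against DMSO so loss or gain of signal counts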
How it was run: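 Cytotoxicity endpoint in human endothelial–PBMC co-culture: 24 h exposure, then SRB (0.1%) staining, 560 nm read.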

| Structure (SMILES) | outcome | AC50 |
| --- | --- | --- |
| Nc1ccc(-c2ccc(N)c(N)c2)cc1N | inactive | – |
| O=c1[nH]c(Cl)c(Cl)cc1Cl | inactive | – |
| O=C(O)CCCc1ccc(N(CCCl)CCCl)cc1 | – | 20 µM (active) |
| COC(C)(C)CCC[C@H](C)C/C=C/C(C)=C/C(=O)OC(C)C | – | 29.5 µM (active) |
| O=P1(NCCCl)OCCCN1CCCl (centres undefined) | inactive | – |
| O=S(=O)(c1ccccc1)c1ccccc1 | inactive | – |
| Clc1ccc(-c2ccccc2)cc1 | inactive | – |
| Oc1cc(Cl)ccc1Cl | inactive | – |

read-out: Monocyte Chemoattractant Protein-1 (MCP1), CCL2 (gene 6347); assay: BSK_LPS_MCP1: BioMAP Diversity Plus: LPS Assay for Monocyte Chemoattractant Protein-1 (MCP1) Biomarker Activity (AID 2283081); settings: primary human HUVEC with PBMC; actives raise or lower the signal;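 as to AC50: secreted MCP-1 protein quantified by ELISA in culture supernatant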
How it was run: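 Values derive from bidirectional fitting against DMSO of ELISA-measured MCP-1 in a human primary endothelial and mononuclear cell co-culture, 24 h after chemical addition under LPS activation.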

| Structure (SMILES) | outcome | AC50 |
| --- | --- | --- |
| Nc1ccc(-c2ccc(N)c(N)c2)cc1N | inactive | – |
| O=c1[nH]c(Cl)c(Cl)cc1Cl | inactive | – |
| O=C(O)CCCc1ccc(N(CCCl)CCCl)cc1 | – | 20 µM (active) |
| COC(C)(C)CCC[C@H](C)C/C=C/C(C)=C/C(=O)OC(C)C | – | 29.6 µM (active) |
| O=P1(NCCCl)OCCCN1CCCl (centres undefined) | inactive | – |
| O=S(=O)(c1ccccc1)c1ccccc1 | inactive | – |
| Clc1ccc(-c2ccccc2)cc1 | inactive | – |
| Oc1cc(Cl)ccc1Cl | inactive | – |

read-out: not listed separately; assay: BSK_LPS_PGE2: BioMAP Diversity Plus: LPS Assay for Prostaglandin E2 (PGE2) Biomarker Activity (AID 2283082); settings: primary human HUVEC with PBMC; actives raise or lower the signal;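 as to AC50: secreted prostaglandin E2 measured by ELISA in LPS-stimulated co-culture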
How it was run: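 Endpoint derived from bidirectional curve fitting versus DMSO of ELISA-measured PGE2 in LPS-stimulated human primary vascular co-culture (HUVEC with PBMC) harvested at 24 h.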

| Structure (SMILES) | outcome | AC50 |
| --- | --- | --- |
| Nc1ccc(-c2ccc(N)c(N)c2)cc1N | inactive | – |
| O=c1[nH]c(Cl)c(Cl)cc1Cl | inactive | – |
| O=C(O)CCCc1ccc(N(CCCl)CCCl)cc1 | inactive | – |
| COC(C)(C)CCC[C@H](C)C/C=C/C(C)=C/C(=O)OC(C)C | inactive | – |
| O=P1(NCCCl)OCCCN1CCCl (centres undefined) | inactive | – |
| O=S(=O)(c1ccccc1)c1ccccc1 | inactive | – |
| Clc1ccc(-c2ccccc2)cc1 | – | 17.2 µM (active) |
| Oc1cc(Cl)ccc1Cl | inactive | – |

read-out: Macrophage colony-stimulating factor (MCSF), CSF1 (gene 1435); assay: BSK_LPS_MCSF: BioMAP Diversity Plus: LPS Assay for Macrophage colony-stimulating factor (MCSF) Biomarker Activity (AID 2283083); settings: primary human HUVEC with PBMC; actives raise or lower the signal
How it was run: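 Bidirectional fit versus DMSO of ELISA-measured M-CSF in co-cultured human umbilical vein endothelial cells and PBMC, sampled 24 h after dosing.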

| Structure (SMILES) | outcome | AC50 |
| --- | --- | --- |
| Nc1ccc(-c2ccc(N)c(N)c2)cc1N | inactive | – |
| O=c1[nH]c(Cl)c(Cl)cc1Cl | inactive | – |
| O=C(O)CCCc1ccc(N(CCCl)CCCl)cc1 | – | 17.7 µM (active) and 20 µM (active) |
| COC(C)(C)CCC[C@H](C)C/C=C/C(C)=C/C(=O)OC(C)C | – | 20.5 µM (active) |
| O=P1(NCCCl)OCCCN1CCCl (centres undefined) | inactive | – |
| O=S(=O)(c1ccccc1)c1ccccc1 | inactive | – |
| Clc1ccc(-c2ccccc2)cc1 | inactive | – |
| Oc1cc(Cl)ccc1Cl | inactive | – |

read-out: Tissue Factor, F3 (gene 2152); assay: BSK_LPS_TissueFactor: BioMAP Diversity Plus: LPS Assay for Tissue Factor Biomarker Activity (AID 2283084); settings: primary human HUVEC with PBMC; actives raise or lower the signal
How it was run: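 Read-out: CD142 ELISA, 24 h. System: LPS-driven human endothelial/PBMC co-culture. Analysis: up- or down-signal fitted against DMSO.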

| Structure (SMILES) | outcome | AC50 |
| --- | --- | --- |
| Nc1ccc(-c2ccc(N)c(N)c2)cc1N | inactive | – |
| O=c1[nH]c(Cl)c(Cl)cc1Cl | inactive | – |
| O=C(O)CCCc1ccc(N(CCCl)CCCl)cc1 | – | 20 µM (active) and 12.5 µM (active) |
| COC(C)(C)CCC[C@H](C)C/C=C/C(C)=C/C(=O)OC(C)C | – | 26.8 µM (active) |
| O=P1(NCCCl)OCCCN1CCCl (centres undefined) | inactive | – |
| O=S(=O)(c1ccccc1)c1ccccc1 | inactive | – |
| Clc1ccc(-c2ccccc2)cc1 | inactive | – |
| Oc1cc(Cl)ccc1Cl | inactive | – |

read-out: Tumor necrosis factor (Homo sapiens) (UniProt P01375); assay: BSK_LPS_TNFa: BioMAP Diversity Plus: LPS Assay for Tumour Necrosis Factor alpha (TNFa) Biomarker Activity (AID 2283085); settings: primary human HUVEC with PBMC; actives raise or lower the signal;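 as to AC50: TNFa protein level quantified by ELISA in the co-culture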
How it was run: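 Primary human vascular co-culture of HUVEC and PBMC; TNFa ELISA 24 h after treatment, analysed as increase or decrease relative to DMSO control.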

| Structure (SMILES) | outcome | AC50 |
| --- | --- | --- |
| Nc1ccc(-c2ccc(N)c(N)c2)cc1N | inactive | – |
| O=c1[nH]c(Cl)c(Cl)cc1Cl | inactive | – |
| O=C(O)CCCc1ccc(N(CCCl)CCCl)cc1 | inactive | 26.5 µM (active) |
| COC(C)(C)CCC[C@H](C)C/C=C/C(C)=C/C(=O)OC(C)C | – | 32.7 µM (active) |
| O=P1(NCCCl)OCCCN1CCCl (centres undefined) | inactive | – |
| O=S(=O)(c1ccccc1)c1ccccc1 | inactive | – |
| Clc1ccc(-c2ccccc2)cc1 | inactive | – |
| Oc1cc(Cl)ccc1Cl | inactive | – |
